For eight sequences, binding signal results are on record in publication PMC7862700, “An all-to-all approach to the identification of sequence-specific readers for epigenetic DNA modifications on cytosine”.

What all share (assay): DAPPL (digital affinity profiling via proximity ligation, sequencing); 10 mM Tris-HCl pH 7.5, 50 mM NaCl, 1 mM DTT, 4% glycerol, room temperature, 30 min; GST-TFs on glutathione beads, 16-mer random dsDNA library, 0.1% formaldehyde crosslink after washing; high values mean tight binding
What all share (settings): protein: recombinant; tags: N-terminal GST; dsDNA, one strand shown

The target in one experiment is T1, ERF (Homo sapiens, UniProt P50548 1-548).
T1 sequence: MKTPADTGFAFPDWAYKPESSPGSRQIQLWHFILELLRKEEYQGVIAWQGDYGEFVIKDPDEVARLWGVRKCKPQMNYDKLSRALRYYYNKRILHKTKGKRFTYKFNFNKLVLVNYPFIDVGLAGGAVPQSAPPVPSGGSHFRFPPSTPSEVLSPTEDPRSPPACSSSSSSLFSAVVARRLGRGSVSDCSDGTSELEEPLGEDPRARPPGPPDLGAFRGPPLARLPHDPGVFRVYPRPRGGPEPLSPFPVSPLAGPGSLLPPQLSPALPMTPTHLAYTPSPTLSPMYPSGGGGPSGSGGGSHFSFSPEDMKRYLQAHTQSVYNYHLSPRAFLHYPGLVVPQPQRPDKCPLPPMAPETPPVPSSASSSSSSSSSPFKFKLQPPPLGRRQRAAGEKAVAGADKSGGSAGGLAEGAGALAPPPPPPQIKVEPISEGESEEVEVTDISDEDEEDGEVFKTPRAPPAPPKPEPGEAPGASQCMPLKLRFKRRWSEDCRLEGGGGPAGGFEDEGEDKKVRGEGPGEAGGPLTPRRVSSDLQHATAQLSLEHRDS
Put shortly:
(§1)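 Human transcription factors carrying a GST fusion were produced in yeast, bound to glutathione beads, tagged with DNA barcodes and pooled together with a tag-only sample. Each pool was held with 200 nmole of a random double-stranded 16-mer DNA library in Tris/NaCl/DTT/glycerol buffer for 30 min at room temperature, then washed, crosslinked in 0.1% formaldehyde, proximity-ligated with BsaI/T4 ligase (1 h, 37 °C), PCR-amplified and sequenced on an Illumina NextSeq500. Binding signal is the read frequency of each hexamer for a given factor divided by its frequency in the tag-only sample.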

In another experiment the target is T2, ETS2 (Homo sapiens, UniProt P15036 1-469).
T2 sequence: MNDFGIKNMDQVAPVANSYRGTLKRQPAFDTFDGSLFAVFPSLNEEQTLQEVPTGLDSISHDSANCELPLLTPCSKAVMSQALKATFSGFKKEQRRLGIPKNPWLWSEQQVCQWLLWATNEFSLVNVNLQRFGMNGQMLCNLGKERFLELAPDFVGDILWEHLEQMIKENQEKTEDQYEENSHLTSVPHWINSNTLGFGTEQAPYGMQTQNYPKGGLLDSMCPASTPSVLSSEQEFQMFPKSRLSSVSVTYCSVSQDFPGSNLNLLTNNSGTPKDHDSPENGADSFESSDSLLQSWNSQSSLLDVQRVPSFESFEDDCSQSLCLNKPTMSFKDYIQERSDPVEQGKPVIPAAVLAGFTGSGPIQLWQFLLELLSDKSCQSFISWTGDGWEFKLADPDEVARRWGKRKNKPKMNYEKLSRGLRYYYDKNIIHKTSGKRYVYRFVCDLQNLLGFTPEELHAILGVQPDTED
The gist of the method:
as §1

The target in another experiment is T3, SPDEF (Homo sapiens, UniProt O95238 1-335).
T3 sequence: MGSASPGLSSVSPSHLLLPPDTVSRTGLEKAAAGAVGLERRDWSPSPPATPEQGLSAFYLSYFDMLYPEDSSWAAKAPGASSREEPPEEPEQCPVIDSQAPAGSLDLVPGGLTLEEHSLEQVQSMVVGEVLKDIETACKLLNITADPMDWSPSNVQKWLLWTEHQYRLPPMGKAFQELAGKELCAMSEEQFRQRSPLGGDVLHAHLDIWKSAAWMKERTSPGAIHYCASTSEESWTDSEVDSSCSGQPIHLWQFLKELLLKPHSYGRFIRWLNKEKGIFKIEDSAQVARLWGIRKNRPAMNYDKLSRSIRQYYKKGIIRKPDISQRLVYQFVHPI
The gist of the method:
as §1

For another experiment, the target named is T4, ELF5 (Homo sapiens, UniProt Q9UKW6-2 1-255).
T4 sequence: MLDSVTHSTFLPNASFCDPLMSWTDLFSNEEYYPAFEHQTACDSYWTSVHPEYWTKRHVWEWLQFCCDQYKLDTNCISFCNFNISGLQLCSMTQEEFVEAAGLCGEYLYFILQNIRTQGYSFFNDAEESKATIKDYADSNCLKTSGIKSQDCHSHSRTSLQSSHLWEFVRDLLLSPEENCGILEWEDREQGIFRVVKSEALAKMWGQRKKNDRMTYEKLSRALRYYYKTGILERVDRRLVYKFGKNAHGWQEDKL
Put shortly:
as §1

In the next experiment the target is T5, ETV3 (Homo sapiens, UniProt P41162-2 1-143).
T5 sequence: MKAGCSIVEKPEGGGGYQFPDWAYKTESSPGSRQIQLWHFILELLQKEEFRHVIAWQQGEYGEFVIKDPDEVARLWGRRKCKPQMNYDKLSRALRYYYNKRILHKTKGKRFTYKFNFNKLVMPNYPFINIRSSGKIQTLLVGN
The gist of the method: as §1

The target of the next experiment is ETV6 (Homo sapiens, UniProt P41212 1-452). Put shortly:
as §1

A further experiment deals with T6, ETV7 (Homo sapiens, UniProt Q9Y603 1-341).
T6 sequence: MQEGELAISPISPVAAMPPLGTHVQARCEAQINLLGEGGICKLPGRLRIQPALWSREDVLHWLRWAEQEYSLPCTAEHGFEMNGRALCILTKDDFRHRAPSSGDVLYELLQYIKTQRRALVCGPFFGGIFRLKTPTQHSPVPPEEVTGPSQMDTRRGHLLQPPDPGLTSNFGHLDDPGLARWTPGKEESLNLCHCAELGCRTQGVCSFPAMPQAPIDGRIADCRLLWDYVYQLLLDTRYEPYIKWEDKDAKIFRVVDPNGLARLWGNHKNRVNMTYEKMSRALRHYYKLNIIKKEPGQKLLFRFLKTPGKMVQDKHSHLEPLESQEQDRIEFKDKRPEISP
Put shortly: as §1

In a further experiment the target is T7, ETV3L (Homo sapiens, UniProt Q6ZN32 1-361).
T7 sequence: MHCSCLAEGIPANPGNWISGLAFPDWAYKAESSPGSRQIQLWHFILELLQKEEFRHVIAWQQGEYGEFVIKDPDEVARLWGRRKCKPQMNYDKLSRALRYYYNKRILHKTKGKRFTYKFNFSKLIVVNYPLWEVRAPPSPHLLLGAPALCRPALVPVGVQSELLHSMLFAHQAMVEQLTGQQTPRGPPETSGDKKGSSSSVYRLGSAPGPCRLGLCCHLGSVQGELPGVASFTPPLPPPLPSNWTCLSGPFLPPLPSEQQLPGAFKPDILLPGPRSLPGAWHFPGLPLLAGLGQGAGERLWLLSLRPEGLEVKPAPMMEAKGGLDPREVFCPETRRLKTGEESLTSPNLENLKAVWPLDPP
The gist of the method: as §1

Sequence of ETV6 (P41212 whole entry): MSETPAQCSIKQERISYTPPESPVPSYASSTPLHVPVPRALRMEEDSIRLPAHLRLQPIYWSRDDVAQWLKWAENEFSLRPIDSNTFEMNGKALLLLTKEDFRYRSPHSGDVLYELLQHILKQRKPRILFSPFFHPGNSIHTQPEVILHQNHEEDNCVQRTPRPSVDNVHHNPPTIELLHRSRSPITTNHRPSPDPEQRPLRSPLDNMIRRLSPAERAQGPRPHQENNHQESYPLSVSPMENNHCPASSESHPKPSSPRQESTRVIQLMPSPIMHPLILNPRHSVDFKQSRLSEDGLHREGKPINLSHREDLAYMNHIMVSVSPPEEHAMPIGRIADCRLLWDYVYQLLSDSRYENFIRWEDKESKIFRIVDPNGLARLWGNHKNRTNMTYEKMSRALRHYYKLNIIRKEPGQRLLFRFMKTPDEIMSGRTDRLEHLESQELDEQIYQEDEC

On to ATGTAG, for which the binding signal with ERF was 1.14 fold enrichment (6-mer frequency, TF over GST control); with ETS2, 1.08 fold enrichment (6-mer frequency, TF over GST control); in the experiment with SPDEF it was 1.09 fold enrichment (6-mer frequency, TF over GST control); with ELF5 it was 1.04 fold enrichment (6-mer frequency, TF over GST control); with ETV3 it was 1.08 fold enrichment (6-mer frequency, TF over GST control); with ETV6, 1.02 fold enrichment (6-mer frequency, TF over GST control).

As to GAATTA, the binding signal is 1.06 fold enrichment (6-mer frequency, TF over GST control) in the experiment with ERF; 1.05 fold enrichment (6-mer frequency, TF over GST control) with ETS2; 1.01 fold enrichment (6-mer frequency, TF over GST control) with SPDEF; 1.06 fold enrichment (6-mer frequency, TF over GST control) with ETV7; 1.03 fold enrichment (6-mer frequency, TF over GST control) in the experiment with ELF5; 1.1 fold enrichment (6-mer frequency, TF over GST control) with ETV3. In addition, in the experiment with ETV6, the binding signal was 1.08 fold enrichment (6-mer frequency, TF over GST control).

Turning to TTAGGT, the binding signal is 1.19 fold enrichment (6-mer frequency, TF over GST control) with ERF; 1.13 fold enrichment (6-mer frequency, TF over GST control) in the experiment with ETS2; 1.09 fold enrichment (6-mer frequency, TF over GST control) with SPDEF; 1.09 fold enrichment (6-mer frequency, TF over GST control) in the experiment with ETV7; 1.02 fold enrichment (6-mer frequency, TF over GST control) with ELF5; 1.06 fold enrichment (6-mer frequency, TF over GST control) with ETV3. For the same sequence, the binding signal with ETV6 was 1.16 fold enrichment (6-mer frequency, TF over GST control).

GGTTCA: the binding signal was 1.01 fold enrichment (6-mer frequency, TF over GST control) with ERF; 1.11 fold enrichment (6-mer frequency, TF over GST control) in the experiment with ETS2; 1.13 fold enrichment (6-mer frequency, TF over GST control) with SPDEF; 1.02 fold enrichment (6-mer frequency, TF over GST control) with ELF5; 1.09 fold enrichment (6-mer frequency, TF over GST control) with ETV3; 1.09 fold enrichment (6-mer frequency, TF over GST control) with ETV6.

For the sequence AATCCA, the binding signal was 1.11 fold enrichment (6-mer frequency, TF over GST control) with ERF; 1.14 fold enrichment (6-mer frequency, TF over GST control) with ETS2; 1.07 fold enrichment (6-mer frequency, TF over GST control) with SPDEF; 1.14 fold enrichment (6-mer frequency, TF over GST control) in the experiment with ETV7; 1.05 fold enrichment (6-mer frequency, TF over GST control) with ELF5; 1.03 fold enrichment (6-mer frequency, TF over GST control) in the experiment with ETV3. Also, the binding signal in the experiment with ETV6 was 1.11 fold enrichment (6-mer frequency, TF over GST control).

Take CGAAAT: the binding signal with ERF was 1.03 fold enrichment (6-mer frequency, TF over GST control); with SPDEF it was 1.04 fold enrichment (6-mer frequency, TF over GST control); in the experiment with ETV7, 1.11 fold enrichment (6-mer frequency, TF over GST control); with ETV3 it was 1.03 fold enrichment (6-mer frequency, TF over GST control).

As for TGTGAC, the binding signal with ETV3L is 1.22 fold enrichment (6-mer frequency, TF over GST control); in the experiment with ETS2 it was 1.14 fold enrichment (6-mer frequency, TF over GST control); with SPDEF it was 1.2 fold enrichment (6-mer frequency, TF over GST control); with ETV7, 1.12 fold enrichment (6-mer frequency, TF over GST control); with ELF5, 1.1 fold enrichment (6-mer frequency, TF over GST control); with ETV3 it was 1.17 fold enrichment (6-mer frequency, TF over GST control). In the experiment with ETV6, the binding signal is 1.07 fold enrichment (6-mer frequency, TF over GST control).

Consider TGAGCT, for which the binding signal in the experiment with ERF is 1.05 fold enrichment (6-mer frequency, TF over GST control); with ETV6 it was 1.05 fold enrichment (6-mer frequency, TF over GST control).
